In the library only some 2.4% were active in any assay of this set; here they are far more common.
AmpC nodet inh – inhibitors of E. coli AmpC beta-lactamase without detergent. Potency, µM (highest dose often 28.7 µM). actives 1.8% (n = 71,000). P00811. AmpC nitrocefin hydrolysis, absorbance 480 nm, no detergent
Target sequence (P00811 whole entry, looked up): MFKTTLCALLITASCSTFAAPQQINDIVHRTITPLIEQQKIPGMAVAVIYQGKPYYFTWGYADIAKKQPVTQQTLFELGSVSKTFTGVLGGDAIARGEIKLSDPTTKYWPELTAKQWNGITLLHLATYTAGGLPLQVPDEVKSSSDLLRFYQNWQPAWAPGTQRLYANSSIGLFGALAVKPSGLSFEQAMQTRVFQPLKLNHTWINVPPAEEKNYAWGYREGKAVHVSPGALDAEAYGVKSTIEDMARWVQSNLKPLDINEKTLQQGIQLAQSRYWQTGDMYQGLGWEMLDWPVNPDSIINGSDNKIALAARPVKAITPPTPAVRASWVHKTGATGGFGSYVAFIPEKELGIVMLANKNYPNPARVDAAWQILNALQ
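AmpC in 20 mM phosphate buffer pH 7.0 was preincubated 15 min at room temperature with compounds. Nitrocefin (800 uM stock) was then added and hydrolysis followed at 480 nm every 20 s for 4 min.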
AmpC det inh – AmpC beta-lactamase inhibition, detergent assay; purified AmpC, nitrocefin hydrolysis with detergent; P00811; actives 0.09% (n = 71,000); Potency, µM (top dose mostly 28.7 µM); active means well fitted curve in the direction sought with a large enough effect; inconclusive means small, poorly fitted or top-dose-only effect
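E. coli AmpC (5.3 nM) in 20 mM phosphate pH 7.0 with 0.01% Triton X-100, preincubated 15 min RT with compound; nitrocefin (2 uL of 800 uM stock) hydrolysis followed by 480 nm absorbance every 20 s over 4 min.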
Anthrax LT inh – inhibitors of anthrax lethal toxin internalization; Cells, anthrax lethal toxin internalization, FRET ratio (460/530); AID 912; actives 0.67% (n = 70,000); Potency, µM (titrated, usually from 40 µM), actives largely listed as inhibitors; further: nearly all actives have a fitted effect of over 50% in size
Prx2 Sm inh – Schistosoma mansoni Prx2 inhibition | S. mansoni Prx2 activity coupled to TGR/GSH (TGR is thioredoxin glutathione reductase), NADPH fluorescence loss, qHTS | Potency, µM | actives 0.07% (n = 65,000)
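Prx2 inhibition was measured as reduced NADPH consumption when electrons flowed from NADPH through TGR and glutathione to Prx2 and H2O2. Plates were read kinetically over 8 min; enzyme reagents were held at 4 deg C during dispensing.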
Numbers stand for hits; [ ] = remark or other dose. Unless noted, the call rests on the fitted dose curve.

CC(C)CN(CC(C)C)c1nnc(N)s1 was read as AmpC nodet inh 3.98µM[single pt active], AmpC det inh inactive, Anthrax LT inh inactive and Prx2 Sm inh inactive.
CC1CC(C)CN(C(=O)C(NS(=O)(=O)c2ccc3c(c2)oc(=O)n3C)C(C)C)C1 (configuration not stated) was read as AmpC nodet inh 3.98µM[single pt active], AmpC det inh inactive, Anthrax LT inh inactive and Prx2 Sm inh inactive.
`COc1ccc(OC)c(NC(=O)c2cc3n(n2)C(C(F)(F)F)CC(c2ccc4c(c2)OCO4)N3)c1` (configuration not stated) gave AmpC nodet inh inactive, AmpC det inh inactive, Anthrax LT inh inactive and Prx2 Sm inh inactive.
For O=S(=O)(Nc1ccc2nc(-c3ccc(Br)o3)[nH]c2c1)c1ccccc1 the results were AmpC nodet inh 3.2µM, AmpC det inh inactive and Prx2 Sm inh inactive.
CN(CCNC(=O)c1cn(C)c2ccc(S(=O)(=O)N(C)C)cc2c1=O)CCc1ccccc1 was read as AmpC nodet inh 4µM[single pt active], AmpC det inh inactive, Anthrax LT inh inactive and Prx2 Sm inh inactive.
For O=C(Oc1ccccc1)N1CCC2(CC1)CCN(c1ccccn1)CC2 the results were AmpC nodet inh inactive, AmpC det inh inactive, Anthrax LT inh inactive and Prx2 Sm inh inactive.
For CCCOc1ccc(Cc2nn3c(=O)/c(=C/c4ccco4)sc3nc2=O)cc1 the results were AmpC nodet inh 10µM[single pt active], AmpC det inh inactive, Anthrax LT inh inactive and Prx2 Sm inh inactive.
Screening Cc1cc(=O)oc2cc(NC(=O)C3COc4ccccc4O3)ccc12 (configuration not stated) returned AmpC nodet inh 10µM, AmpC det inh inactive, Anthrax LT inh inconclusive and Prx2 Sm inh inactive.
Screening O=C(NCCc1c[nH]c2ccccc12)c1c(Cl)nc2sccn12 returned AmpC nodet inh 12.6µM, AmpC det inh inactive, Anthrax LT inh inactive and Prx2 Sm inh inactive.
For CCn1ncc(C2=NOC(C(=O)Nc3c(C)nn(Cc4ccc(F)cc4)c3C)C2)c1C (configuration not stated) the results were AmpC nodet inh inactive, AmpC det inh inactive, Anthrax LT inh inactive and Prx2 Sm inh inactive.
CCOc1ccc(N(CC(=O)N2CCCC2)S(=O)(=O)c2c(C)noc2C)cc1 was read as AmpC nodet inh 3.98µM[single pt active], AmpC det inh inactive, Anthrax LT inh inactive and Prx2 Sm inh inactive.
CC(C)CCOC(=O)C1C2C=CC3(CN(Cc4cccs4)C(=O)C13)O2 (configuration not stated) was read as AmpC nodet inh 3.98µM[single pt active], AmpC det inh inactive, Anthrax LT inh inactive and Prx2 Sm inh inactive.
For c1nc(NC2CCNCC2)c2cc(-c3ccoc3)ccc2n1 the results were AmpC nodet inh inactive, AmpC det inh inactive, Anthrax LT inh inactive and Prx2 Sm inh inactive.
Screening COc1ccc(NC(=O)CSc2nnc(Cn3c(=O)sc4ccccc43)n2C)cc1 returned AmpC nodet inh inconclusive, AmpC det inh inactive, Anthrax LT inh inactive and Prx2 Sm inh inactive.
`CC(C)(C)N1C(=O)[C@H]2[C@H]3[C@H](O)[C@H](O)C/C(=N/OC[C@@H](O)COCc4ccco4)[C@@H]3CC[C@@H]2C1=O` gave Anthrax LT inh inactive[8 µM].
`CCc1cccc2c3c([nH]c12)[C@](CC)(CC(=O)O)OCC3` gave AmpC nodet inh inactive, AmpC det inh inactive, Anthrax LT inh inactive and Prx2 Sm inh inactive.
For COc1ccccc1CNc1cc(-c2ccccc2Cl)ncn1 the results were AmpC nodet inh inactive, AmpC det inh inactive, Anthrax LT inh inactive and Prx2 Sm inh inactive.
Screening CN(C)CCn1nnnc1SCC1=C(C(=O)O)N2C(=O)[C@@H](NC(=O)Cc3csc(N)n3)[C@@H]2SC1 returned AmpC nodet inh inactive, AmpC det inh inactive, Anthrax LT inh inactive[3.58 µM] and Prx2 Sm inh inactive.
For O=c1[nH]c(SCc2ccccc2Cl)nc2c1cnn2-c1ccccc1 the results were AmpC nodet inh 7.94µM, AmpC det inh inactive, Anthrax LT inh inconclusive and Prx2 Sm inh inactive.
`CC(=O)NC1=C(OS(=O)(=O)c2ccc(C)cc2)CN(C)C1=O` gave AmpC nodet inh inactive[5.75 µM], AmpC det inh inactive[5.75 µM], Anthrax LT inh inconclusive and Prx2 Sm inh inactive.
`Cc1cc2n(n1)C(c1ccsc1)Nc1ccccc1-2` (configuration not stated) gave AmpC nodet inh inactive, AmpC det inh inactive, Anthrax LT inh inactive and Prx2 Sm inh inactive.
`CCCOc1nc2c(c(=O)n(C)c(=O)n2C)n1CCC` gave AmpC nodet inh inactive, AmpC det inh inactive, Anthrax LT inh inactive and Prx2 Sm inh inactive.
CC(C)CCSc1nnc(Cn2c(=O)sc3ccccc32)n1C was read as AmpC nodet inh 3.98µM[single pt active], AmpC det inh inactive, Anthrax LT inh inactive and Prx2 Sm inh inactive.
For Cc1ccccc1-c1nc(CS(=O)(=O)CC(=O)NCCN2CCOCC2)c(C)o1 the results were AmpC nodet inh inactive, AmpC det inh inactive, Anthrax LT inh inactive and Prx2 Sm inh inactive.
Screening CCOC(=O)N1CCN(CC(=O)Nc2cc3c(cc2C(C)=O)OCO3)CC1 returned AmpC nodet inh inactive, AmpC det inh inactive, Anthrax LT inh inactive and Prx2 Sm inh inactive.
Screening COc1cccc(OC)c1C(=O)Nc1c(C)n(C)n(-c2ccccc2)c1=O returned AmpC nodet inh inactive, AmpC det inh inactive, Anthrax LT inh inactive and Prx2 Sm inh inactive.
Cc1ccc(-n2ncc3c(=O)[nH]c(SCC(=O)N4CCN(c5ccccc5)CC4)nc32)cc1 was read as AmpC nodet inh 12.6µM[single pt active], AmpC det inh inactive, Anthrax LT inh inactive and Prx2 Sm inh inactive.
`CC(=O)OC[C@@H]1O[C@H](C/C=N\OC[C@@H](C)[C@H](OCc2ccccc2)C(C)C)C=C[C@@H]1OC(C)=O` gave Anthrax LT inh inactive[8 µM].
For Nc1nc(SCC(=O)c2ccc(Oc3ccccc3)cc2)n[nH]1 the results were AmpC nodet inh 10µM, AmpC det inh inactive, Anthrax LT inh inconclusive and Prx2 Sm inh inactive.
`Cc1cc(NC(=O)c2cccc(COc3ccc(Br)cc3)c2)no1` gave AmpC nodet inh 4µM[single pt active], AmpC det inh inactive, Anthrax LT inh inconclusive and Prx2 Sm inh inactive.
Screening O=c1c(O)c(-c2ccc(O)cc2)oc2cc(O)ccc12 returned AmpC nodet inh inconclusive, AmpC det inh inactive, Anthrax LT inh inconclusive and Prx2 Sm inh inactive.
Cc1cc(C)cc(OCC(=O)Nc2cccc(-c3nnc(-c4ccco4)o3)c2)c1 was read as AmpC nodet inh inactive, AmpC det inh inactive, Anthrax LT inh inactive and Prx2 Sm inh inactive.
`O=C(NCCN1CCN(c2ccccc2)CC1)C1CCCN(S(=O)(=O)c2cnc[nH]2)C1` (configuration not stated) gave AmpC nodet inh 2.5µM[single pt active], AmpC det inh inactive, Anthrax LT inh inactive and Prx2 Sm inh inactive.
Screening COCCNC(=O)[C@H](C)/C=C(\c1cccnc1)C(NC(=O)OCc1ccccc1)c1ccc(C(=O)OC)cc1 (some centres not stated) returned AmpC nodet inh inactive, AmpC det inh inactive and Anthrax LT inh inactive.
CCC(=O)OCN1C(=O)C=CC1=O was read as AmpC nodet inh inactive[5.75 µM], AmpC det inh inactive[5.75 µM], Anthrax LT inh inactive[8 µM] and Prx2 Sm inh inactive.
CC1CCC(NC(=O)c2cc3c(=O)n(C)c4ccccc4c3n2C)CC1 (configuration not stated) was read as AmpC nodet inh 3.98µM[single pt active], AmpC det inh inactive, Anthrax LT inh inactive and Prx2 Sm inh inactive.
`ClCC[N+]12CC[N+](CCCl)(CC1)C2` (tested in a mixture with another compound) gave AmpC nodet inh inactive[5.75 µM], AmpC det inh inactive[5.75 µM], Anthrax LT inh inactive[8 µM] and Prx2 Sm inh inactive.

High-throughput results deposited in PubChem by National Center for Advancing Translational Sciences (NCATS).
